# rTrxR1 inhibitor: inhibitors of rat thioredoxin reductase 1 | recombinant rTrxR1, NADPH fluorescence consumption, selenite substrate | Potency, µM (top dose mostly 114 µM), inactives show top-dose activity change, negative = inhibition, hits mostly inhibitors | O89049 | AID 588453 | actives 1% (n = 390,000); further: potency means the concentration at half of the fitted maximal effect; nearly all actives have a fitted effect of over 65% in size
# Target sequence (O89049 whole entry, looked up): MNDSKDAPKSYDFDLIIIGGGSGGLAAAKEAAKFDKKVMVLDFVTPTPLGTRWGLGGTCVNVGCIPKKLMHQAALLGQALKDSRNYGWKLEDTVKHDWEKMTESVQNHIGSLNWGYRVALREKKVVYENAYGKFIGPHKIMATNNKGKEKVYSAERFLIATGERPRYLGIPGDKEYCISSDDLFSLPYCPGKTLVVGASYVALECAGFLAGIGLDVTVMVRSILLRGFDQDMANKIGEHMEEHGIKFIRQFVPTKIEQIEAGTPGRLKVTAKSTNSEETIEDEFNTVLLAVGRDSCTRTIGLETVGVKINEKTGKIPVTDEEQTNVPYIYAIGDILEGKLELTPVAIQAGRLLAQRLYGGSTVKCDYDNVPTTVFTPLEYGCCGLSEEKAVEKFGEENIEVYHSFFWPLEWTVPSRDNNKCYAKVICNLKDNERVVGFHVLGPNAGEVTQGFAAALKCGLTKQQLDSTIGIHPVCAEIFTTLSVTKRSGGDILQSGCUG
#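 Rat TrxR1 (90 nM in the dispensed reagent) was pre-reduced with 400 uM NADPH for 5 min at room temperature, then incubated with compound for 15 min. After 400 uM selenite was added, NADPH fluorescence (Ex 340/Em 450 nm) was followed for 8 min.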
# GALK inhibitor: galactokinase (human) inhibition; P51570; Purified GALK, Kinase-Glo residual ATP luminescence; Potency, µM (top dose mostly 57.5 µM), for the others: at the highest dose activity change, negative = inhibition, actives largely listed as inhibitors; actives 0.007% (n = 270,000); AID 1868; further: potency means the concentration at half of the fitted maximal effect
#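 Human GALK (5 nM) with 35 uM ATP and 100 uM galactose in 20 mM HEPES pH 8.0, 5 mM MgCl2, 60 mM NaCl, 1 mM DTT, 0.01% BSA. After 1 h at room temperature, leftover ATP was read by Kinase-Glo Plus luminescence.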
# Coupling enz: counter-screen for Giardia aldolase inhibitors: coupling enzyme system; coupling enzyme system counterscreen, AmpLite Red fluorescence; activity change, negative = inhibition, % at 58.2 µM, hits read low; actives 0.67% (n = 290,000); in the data active means activity change below about -30%
#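 First, compound is pin-transferred into glyceraldehyde-3-phosphate coupling-enzyme reagent at 57.5 uM final and held 10 min at RT. Next, substrate, coupling system and AmpLite Red are added. After 20 min RT, fluorescence (525/598 nm) is read.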
# Giardia killer: kills Giardia lamblia | actives 0.15% (n = 340,000) | activity change, % at 7.66 µM, hits read low | AID 540267 | Giardia lamblia trophozoite viability; in the data active means activity change below about -80%; inconclusive means between about -30% and that limit;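 further: parasites exposed to compound for two days anaerobically before the ATP read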
#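 Giardia trophozoites, 100 cells per well, were exposed to compounds for 48 hrs at 37 deg C under anaerobic conditions; viability was then read as ATP content by bioluminescence after 15-30 min at room temperature.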
# TrxR1 substrate: is turned over as a substrate by rat TrxR1; O89049; purified TrxR1 substrate turnover, NADPH consumption readout; actives 0.01% (n = 390,000); Potency, µM (titrated, usually from 114 µM), without a hit: top-dose activity change, negative = substrate turnover; AID 588456; further: potency means the concentration at half of the fitted maximal effect; nearly all actives have a fitted effect of over 50% in size
#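 Rat TrxR1, dispensed at 90 nM, was prereduced with 400 uM NADPH (final) for 5 min at ~22 deg C, then incubated with compound 15 min before 400 uM selenite. A first-read NADPH fluorescence drop versus no-compound background flagged substrates.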
# PI4K2A block: blocks human PI4K2A kinase activity; Q9BTU6; activity change, negative = inhibition, % at 76.9 µM; actives 0.13% (n = 420,000); AID 1346378; purified PI4K2A, ADP-Glo luminescence, 1 h; hits give low values; in the data active means activity change below about -50%; inconclusive means mostly about -30% to -49%;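 further: -100% = wells without enzyme as full effect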
#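 PI4K2A activity was measured by ADP-Glo luminescence: enzyme (4 ug/mL stock) and phosphatidylinositol (1.2 mM stock) in Tris pH 7.5/MgCl2/EGTA/Triton X-100 buffer were reacted with ATP (300 microM stock) for one hour at ambient temperature.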
# Numbers without * were called inactive; ? = inconclusive; nt = no result given; ! = a repeat was not active; [ ] = another dose, or the depositor's remark. Rows were chosen to be rich in hits. Some 1.5% of all compounds tested hit in one or more screens of this group. Unless noted, the call rests on the fitted dose curve; in most records, active means well fitted curve in the direction sought with a large enough effect; inconclusive means small, poorly fitted or top-dose-only effect, or another doubt; inactive means no such curve, though single readings can be large; an effect the other way counts as inactive or inconclusive. Unless noted, on the % scale 0 is the no-effect control and ±100 the full control effect.
SMILES,rTrxR1 inhibitor,GALK inhibitor,Coupling enz,Giardia killer,TrxR1 substrate,PI4K2A block
CSc1nnc(-c2ccccc2)c(-c2ccccc2)n1,5%,1%,5,-5,-3%,11
O=C(Nc1ccc2[nH]ccc2c1)c1ccc(F)cc1,16%,-2%,-5,-83*,-8%,-18
CC(=O)OCCNc1cc(SCc2ccco2)c2nonc2c1[N+](=O)[O-],22µM*,0%,-10,10,-9%,-16
COc1ccccc1N1C(=O)C(Cl)=C(Nc2ccccc2O)C1=O,-71%,-2%,-3,-13,11%[57.1 µM],-1
Cc1ccc(N)cc1O,?,nt,nt,-8,7%,-6
Cc1ccccc1/C=N/N1C(=O)CSC1=S,35µM*,-3%,-2,-24,-5%,-17
CN(C)c1ccc(/C=C/c2ccnc3cc(Cl)cc(Cl)c23)cc1,33%[0.0914 µM],nt,nt,nt,-4%,nt
CCNc1ccc(Br)cc(C(=O)/C=C/c2ccc3c(c2)OCO3)c1=O,7.9µM*,-1%,-29,4,-5%,-13
NC(=O)C1CCN(c2ncc(Br)cn2)CC1,nt,nt,nt,nt,nt,-2
COc1cc(OC)cc(C(=O)NNC(=O)c2ccccn2)c1,-3%[57.1 µM],-2%,-2,13,4%[57.1 µM],-18
COc1ccc(C(C)=O)cc1COC(=O)c1ccc(S(=O)(=O)N(C)C)cc1,45µM*,-2%,2,-1,5%,4
COC(=O)N1C(=O)[C@](c2ccccc2)(C2CCCC2)N1C(=O)OC,?,nt,1,9,13%[57.1 µM],-14
Cc1c(C)c2c(c(C)c1O)CC[C@@](C)(C(=O)O)O2,nt,nt,-34*,nt,nt,nt
O=C(CNc1cccc2ccccc12)N/N=C/c1cccc(Oc2ccccc2)c1,14%,1%,-32*,-8,5%,-1
COC(=O)N1C(=O)[C@@](c2ccccc2)(C(C)C)N1C(=O)OC,18µM*,nt,-3,-19,-1%,6
CC1=C(C(=O)Nc2ccccc2)C(c2ccccc2[N+](=O)[O-])NC(=O)N1 (centres undefined),3%,-2%,-4,3,-1%,0
CC(C)OC(=O)n1c(=S)oc2ccccc21,-8%,0%,4,-5,10%[57.1 µM],4
Cc1ccc(NC(=O)c2nc(S(=O)(=O)Cc3ccc(F)cc3)ncc2Cl)cc1C,2.8µM*,nt,nt,nt,8%,14
COc1ccc(-c2cn3cc(C(=O)NN)ccc3n2)cc1,20%[57.1 µM],-1%,-2,-9,43%[57.1 µM],-72*
NS(=O)(=O)c1ccc(NC2=CC(=O)C(=O)c3ccccc32)cc1,?,?,-71*,-21,?,?
COc1ccc(/C=C/c2c(-c3ccc(OC)cc3)oc3ccccc23)cc1,45µM*,nt,-1,-10,57%,-5
Fc1ccc(Nc2nc(NCc3ccco3)nc3nccnc23)cc1,-10%,nt,nt,12,4%,nt
CN1CC(=O)N(CC(=O)Nc2ccc(N(C)C)cc2)c2ccccc2C1=O,-24%,2%,-42*,6,-5%,-3
O=C(OC12CCCN(C1)/C(=C/c1ccc(Cl)cc1)C2)C1CCCCC1 (centres undefined),nt,nt,nt,nt,nt,4
CCOC(=O)c1c(N2C(=O)C=CC2=O)sc(C)c1C,2.2µM*,0%,10,-3,6%,2
SMILES,rTrxR1 inhibitor,GALK inhibitor,Coupling enz,Giardia killer,TrxR1 substrate,PI4K2A block
CN(C)c1ccc(N=Nc2ccc(/C=C/c3ccnc4ccccc34)cc2)cc1,?,nt,nt,nt,-13%,nt
CN(C)c1ncc(C2=C(Cl)C(=O)C(N3CCCC3)=C(Cl)C2=O)s1,2.5µM*,nt,nt,-6,1%,?
CCOc1cc(CNc2ccc3cn[nH]c3c2)ccc1OC,-21%,0%,-55*,0,1%,-13
CCOc1cc(NS(=O)(=O)c2ccccc2)c(OCC)cc1NC(=O)c1ccco1,71µM*,-2%,-20,7,-2%,0
CCN(CCCNC(=O)c1cc2cc3ccc(OC)cc3nc2s1)c1ccccc1,13%,nt,nt,nt,5%,-8
O=C(/C=C/c1ccco1)NCc1ccc2c(c1)OCO2,35µM*,-2%,-1,16,2%,-6
O=C(/C=C/c1ccco1)NCCc1ccc(F)cc1,45µM*,-1%,0,6,4%,0
CCn1c(CNC(=O)c2ccc(OC)cc2)nnc1SCC(=O)Nc1ccc(OC)cc1,7%,nt,nt,nt,4%,-1
CC1(OC(=O)c2cnc3ccccc3n2)C(=O)C=C2C=C3CCCN3C=C2C1=O (centres undefined),nt,nt,0,nt,nt,nt
Oc1c(I)cc(Cl)c2cccnc12,7.9µM*,nt,-12,1,3%,-25
COc1ccc(C=C2C(=O)OC(C)(C)OC2=O)cc1OC,?,-1%,1,4,5%[57.1 µM],-2
N#CCCCS(=O)(=O)c1nnnn1-c1ccc(F)cc1Br,nt,nt,3,nt,nt,nt
O=Nc1ccc(/C=C/c2ccnc3ccccc23)cc1,16%,nt,nt,nt,8%,nt
Cc1cccc(N/N=C/c2ccc(O)c(O)c2O)c1,-3%[57.1 µM],5%,-69*,7,5%[57.1 µM],8
CCOc1ccc2ncc3c(-c4ccccc4)nn(CC(=O)Nc4cccc(F)c4)c3c2c1,25%[57.1 µM],nt,nt,nt,5%[57.1 µM],-1
N#CC1(NC(=O)COC(=O)c2cc(O)c3ccccc3c2O)CCCCC1,28µM*,nt,nt,-8,-2%,-14
CC(C)(C)c1cc[n+](C2=C([O-])c3ccccc3C(=O)/C2=N\S(=O)(=O)c2cccs2)cc1,11%[57.1 µM],2%,-57*,15,0%[57.1 µM],-15
Cc1ccc2nc(-c3cccc(NC(=O)CSc4ccc(Cl)cc4)c3)oc2c1,32%,nt,nt,nt,40%,-1
Cc1ccc(NC2=C(N3CCOCC3)C(=O)c3ccccc3C2=O)cc1,11%,-2%,-50*,-19,8%,?
COc1ccc(N2CCN(c3ccc(NC(=O)/C=C\C(=O)O)cc3)CC2)cc1,1%,-2%,0,-13,1%,-22
Nc1ccc(-c2nc3ncccc3o2)c(Cl)c1,8%[57.1 µM],-3%,1,-24,23%[57.1 µM],-2
Cc1cc(NS(=O)(=O)c2ccc(NC(=O)CSc3nnc(SCc4ccc(Cl)cc4)s3)cc2)nc(C)n1,nt,nt,nt,nt,nt,-2

# Bioassay records: PubChem BioAssay, National Center for Advancing Translational Sciences (NCATS)
